Measured values published in the supplement of paper PMC7411054.
Where a name gives a salt, the structure may show the parent alone.

Key:
Conditions in all cases: treatment time: 24 h
[1] = tested on: A549-ACTB-RAB5A; test: lowest phenotypically active concentration; higher = less potent
In short: (§1)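 After 24 h at 0.3, 1, 3 or 9 µM, with four wells per treatment, fifteen gene-edited A549, HepG2 and WPMY1 reporter lines carrying BFP, GFP and RFP/FusionRed were imaged live. Each well's live-cell features were expressed relative to solvent control wells. Deviation required ≥3 of 4 wells past the 95th percentile of control Euclidean distances, and reproducibility a median replicate Pearson correlation over the 95th percentile of non-replicates. Phenotypic activity rested on both.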

[2] = tested on: A549-ACTB-RAB5A; test: phenotypically active (imaging signature differs from DMSO and reproducible) at any of 0.3-9 uM (binary (1 = active, 0 = inactive)); higher = active
In short: as §1

[3] = tested on: A549-CANX-COX4; test: as above
In short: as §1

[4] = tested on: A549-GM130-SQSTM1; test: as above
In short: as §1

[5] = tested on: A549-TP53BP1-CLTA; test: as above
In short: as §1

[6] = tested on: A549-TUBA1B-RELA; test: as above
In short: as §1

[7] = tested on: HepG2-ACTB-RAB5A; test: as above
In short: as §1

[8] = tested on: HepG2-CANX-COX4; test: as above
In short: as §1

[9] = tested on: HepG2-GM130-SQSTM1; test: as above
In short: as §1

[10] = tested on: HepG2-TP53BP1-CLTA; test: as above
In short: as §1

[11] = tested on: HepG2-TUBA1B-RELA; test: as above
In short: as §1

[12] = tested on: WPMY1-ACTB-RAB5A; test: as above
In short: as §1

[13] = tested on: WPMY1-CANX-COX4; test: as above
In short: as §1

[14] = tested on: WPMY1-GM130-SQSTM1; test: as above
In short: as §1

[15] = tested on: WPMY1-TP53BP1-CLTA; test: as above
In short: as §1

[16] = tested on: WPMY1-TUBA1B-RELA; test: as above
In short: as §1

[17] = tested on: WPMY1-GM130-SQSTM1; test: lowest phenotypically active concentration; higher = less potent
In short: as §1

[18] = tested on: A549-GM130-SQSTM1; test: as above
In short: as §1

[19] = tested on: HepG2-ACTB-RAB5A; test: as above
In short: as §1

[20] = tested on: A549-TUBA1B-RELA; test: as above
In short: as §1

SMILES | lowest phenotypically active concentration [1] [µM] | phenotypically active [2] | phenotypically active [3] | phenotypically active [4] | phenotypically active [5] | phenotypically active [6] | phenotypically active [7] | phenotypically active [8] | phenotypically active [9] | phenotypically active [10] | phenotypically active [11] | phenotypically active [12] | phenotypically active [13] | phenotypically active [14] | phenotypically active [15] | phenotypically active [16] | lowest phenotypically active concentration [17] [µM] | lowest phenotypically active concentration [18] [µM] | lowest phenotypically active concentration [19] [µM] | lowest phenotypically active concentration [20] [µM]
Cc1c[nH]c2ncnc(-c3ccc(NC(=O)N(CCO)c4ccccc4)cc3)c12 | 9 | 1 (active) | 0 (inactive) | 0 (inactive) | 0 (inactive) | 0 (inactive) | 0 (inactive) | 0 (inactive) | 0 (inactive) | 0 (inactive) | 0 (inactive) | 0 (inactive) | 0 (inactive) | 0 (inactive) | 0 (inactive) | 1 (active) |  |  |  | 
CC(C)(C)c1ccc(S(=O)(=O)/C=C/C#N)cc1 | 9 | 1 (active) | 0 (inactive) | 0 (inactive) | 0 (inactive) | 0 (inactive) | 0 (inactive) | 0 (inactive) | 1 (active) | 0 (inactive) | 1 (active) | 0 (inactive) | 1 (active) | 1 (active) | 1 (active) | 0 (inactive) | 9 |  |  | 
COc1cc2nc3occc3c(OC)c2cc1OC [Kokusaginine] |  | 0 (inactive) | 0 (inactive) | 1 (active) | 0 (inactive) | 0 (inactive) | 0 (inactive) | 0 (inactive) | 0 (inactive) | 0 (inactive) | 0 (inactive) | 0 (inactive) | 0 (inactive) | 0 (inactive) | 0 (inactive) | 0 (inactive) |  | 3 |  | 
Nc1ncnc2c1nc(Br)n2[C@@H]1O[C@@H]2COP(=O)(O)O[C@H]2[C@H]1O [8-Bromo-cAMP, sodium salt] | 9 | 1 (active) | 0 (inactive) | 0 (inactive) | 0 (inactive) | 0 (inactive) | 0 (inactive) | 0 (inactive) | 0 (inactive) | 0 (inactive) | 0 (inactive) | 0 (inactive) | 1 (active) | 0 (inactive) | 0 (inactive) | 0 (inactive) |  |  |  | 
COC(=O)C1=CO[C@@H](C)[C@H]2CN3CCc4c([nH]c5ccccc45)[C@@H]3C[C@H]12 [Ajmalicine hydrochloride] |  | 0 (inactive) | 1 (active) | 0 (inactive) | 0 (inactive) | 0 (inactive) | 1 (active) | 1 (active) | 0 (inactive) | 1 (active) | 0 (inactive) | 0 (inactive) | 1 (active) | 1 (active) | 0 (inactive) | 0 (inactive) | 3 |  | 9 | 
Cn1c(=O)c2nc[nH]c2n(C)c1=O [theophylline] |  | 0 (inactive) | 0 (inactive) | 1 (active) | 0 (inactive) | 0 (inactive) | 0 (inactive) | 0 (inactive) | 0 (inactive) | 0 (inactive) | 0 (inactive) | 0 (inactive) | 0 (inactive) | 0 (inactive) | 0 (inactive) | 0 (inactive) |  | 9 |  | 
Cc1cc(C(C)Nc2ccccc2)c2nc(N3CCOCC3)cc(=O)n2c1 (stereo not drawn) | 9 | 1 (active) | 0 (inactive) | 0 (inactive) | 0 (inactive) | 0 (inactive) | 1 (active) | 0 (inactive) | 0 (inactive) | 0 (inactive) | 0 (inactive) | 0 (inactive) | 1 (active) | 1 (active) | 0 (inactive) | 0 (inactive) | 9 |  | 9 | 
CC(=O)C1=C(O)[C@]2(C)C(=CC1=O)Oc1c(C(C)=O)c(O)c(C)c(O)c12 [(+)-Usnic acid] |  | 0 (inactive) | 0 (inactive) | 1 (active) | 0 (inactive) | 0 (inactive) | 0 (inactive) | 0 (inactive) | 0 (inactive) | 0 (inactive) | 0 (inactive) | 0 (inactive) | 0 (inactive) | 0 (inactive) | 0 (inactive) | 0 (inactive) |  | 9 |  | 
COc1cc(C)c(/C=C/C(C)=C/C=C/C(C)=C/C(=O)O)c(C)c1C [acitretin] | 9 | 1 (active) | 0 (inactive) | 0 (inactive) | 0 (inactive) | 0 (inactive) | 0 (inactive) | 0 (inactive) | 0 (inactive) | 0 (inactive) | 0 (inactive) | 0 (inactive) | 1 (active) | 1 (active) | 0 (inactive) | 0 (inactive) | 9 |  |  | 
O=c1cc(N2CCOCC2)oc2c(-c3ccccc3)cccc12 |  | 0 (inactive) | 0 (inactive) | 1 (active) | 1 (active) | 1 (active) | 1 (active) | 0 (inactive) | 1 (active) | 1 (active) | 1 (active) | 1 (active) | 1 (active) | 1 (active) | 1 (active) | 0 (inactive) | ≤ 0.3 | 9 | 9 | 9
CC1(C)CCC(C)(C)c2cc(C(O)C(=O)Nc3ccc(C(=O)O)cc3F)ccc21 (stereo not drawn) |  | 0 (inactive) | 0 (inactive) | 0 (inactive) | 0 (inactive) | 0 (inactive) | 0 (inactive) | 1 (active) | 0 (inactive) | 0 (inactive) | 0 (inactive) | 0 (inactive) | 0 (inactive) | 0 (inactive) | 0 (inactive) | 0 (inactive) |  |  |  | 
O=C(O)[C@H]1CCCC[C@H]1C(=O)N1CCc2ccccc2[C@H]1CN1C(=O)c2ccccc2C1=O |  | 0 (inactive) | 0 (inactive) | 0 (inactive) | 0 (inactive) | 0 (inactive) | 1 (active) | 0 (inactive) | 1 (active) | 0 (inactive) | 1 (active) | 0 (inactive) | 0 (inactive) | 0 (inactive) | 0 (inactive) | 0 (inactive) |  |  | 9 | 
CC(C)[C@@H](C)/C=C/[C@@H](C)[C@H]1CC[C@H]2C3=CC=C4C[C@@H](O)CC[C@]4(C)[C@H]3CC[C@]12C [Ergosterine] |  | 0 (inactive) | 0 (inactive) | 1 (active) | 0 (inactive) | 1 (active) | 0 (inactive) | 0 (inactive) | 1 (active) | 0 (inactive) | 0 (inactive) | 0 (inactive) | 0 (inactive) | 0 (inactive) | 0 (inactive) | 0 (inactive) |  | 9 |  | 9
Nc1nnc2[nH]c3ccccc3nc1-2 |  | 0 (inactive) | 0 (inactive) | 0 (inactive) | 0 (inactive) | 0 (inactive) | 0 (inactive) | 1 (active) | 0 (inactive) | 0 (inactive) | 0 (inactive) | 0 (inactive) | 0 (inactive) | 0 (inactive) | 0 (inactive) | 0 (inactive) |  |  |  | 
CC(C)NCC(O)COc1ccc(CC(N)=O)cc1 (stereo not drawn) [atenolol-()] |  | 0 (inactive) | 0 (inactive) | 1 (active) | 0 (inactive) | 0 (inactive) | 0 (inactive) | 0 (inactive) | 0 (inactive) | 0 (inactive) | 0 (inactive) | 0 (inactive) | 0 (inactive) | 1 (active) | 1 (active) | 0 (inactive) | 9 | 9 |  | 
